VP16 counter: VP16 counterscreen qHTS for inhibitors of ROR gamma transcriptional activity | Drosophila S2 Gal4-VP16 UAS-luciferase, luminescence, 20 h | Potency, µM (titrated, usually from 53.6 µM), without a hit: top-dose activity, negative = inhibition, usual class: inhibitors | actives 3.5% (n = 310,000);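 further: Gal4-VP16 expression switched on by copper sulfate through the metallothionein promoter; potency means the concentration at half of the fitted maximal effect; on the % scale 0 is the no-effect control and ±100 the full control effect; nearly all actives have a fitted effect of over 50% in size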
CBFb-RUNX1 inh: qHTS Assay for Compounds Blocking the Interaction Between CBF-beta and RUNX1 for the Treatment of Acute Myeloid Leukemia. Potency, µM (titrated, usually from 59.8 µM), without a hit: at the highest dose activity, negative = inhibition, hits mostly inhibitors. 230,000 tested, under 10 active. AlphaScreen CBFb-His/RUNX1-biotin binding, biochemical; further: % of control where 0% means no effect
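Compounds were screened at multiple concentrations against a preformed CBF-beta(His)/RUNX1(biotin) complex (30 nM of each) for 15 min at room temperature, followed by 90 min with nickel and streptavidin beads and AlphaScreen reading.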
Six1-Eya2 blk: qHTS Assay for Inhibitors of the Six1/Eya2 Interaction | actives 0.56% (n = 360,000) | AlphaScreen GST-Six1/His-Eya2 binding, biochemical; stronger effect = lower value | activity change, % (no concentration beside the values); in the data active means activity change below about -65%; inconclusive means mostly about -30% to -63%; further: on the % scale 0 is the no-effect control and ±100 the full control effect
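Compounds are tested against tagged Six1 and Eya2 proteins bridged by glutathione donor and nickel acceptor beads; after a one-hour incubation at 37 °C without light, AlphaScreen emission is recorded.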
MBNL1-CUG inh: qHTS Assay for Inhibitors of MBNL1-poly(CUG) RNA binding; Muscleblind-like protein 1 (Homo sapiens), Q9NR56; TR-FRET MBNL1-His/biotin-(CUG)12 binding, 665/545 ratio; Potency, µM (highest dose often 57.5 µM), for inactives: at the top dose activity change, negative = inhibition, hits mostly inhibitors; actives 0.036% (n = 280,000); active means well fitted inhibition curve with a large enough effect in the signal ratio, with a control signal flat, not every such curve was filed as active; inconclusive means small, poorly fitted or top-dose-only effect, or effect the other way, or a change in a side signal; inactive means no such curve, though single readings can be large or run the other way; the % refers to the signal ratio; further: potency means the concentration at half of the fitted maximal effect; on the % scale 0 is the no-effect control and ±100 the full control effect
Target sequence (Q9NR56 whole entry, looked up): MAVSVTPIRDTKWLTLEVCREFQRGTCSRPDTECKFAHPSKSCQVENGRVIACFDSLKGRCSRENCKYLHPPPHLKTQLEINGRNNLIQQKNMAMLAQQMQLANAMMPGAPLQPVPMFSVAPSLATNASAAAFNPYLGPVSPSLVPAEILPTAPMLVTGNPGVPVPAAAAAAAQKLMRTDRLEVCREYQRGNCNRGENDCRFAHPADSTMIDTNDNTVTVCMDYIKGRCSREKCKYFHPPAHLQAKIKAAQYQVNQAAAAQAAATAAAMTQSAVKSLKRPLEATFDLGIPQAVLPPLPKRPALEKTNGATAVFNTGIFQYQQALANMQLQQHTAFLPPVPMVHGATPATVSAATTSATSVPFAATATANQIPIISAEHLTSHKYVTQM
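Ratiometric TR-FRET (665 over 545 nm, excitation 340 nm) tracks disruption of MBNL1-His/biotin-(CUG)12 complex after 60 min at room temperature, with compounds at 92 nM to 58 uM final.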
RORg inh: qHTS for inhibitors of ROR gamma transcriptional activity; AID 2551, 2010; Drosophila S2 Gal4-RORgamma UAS-luciferase reporter, 20 h; Nuclear receptor ROR-gamma (Mus musculus), P51450; Potency, µM (doses to about 53.6 µM), for the others: top-dose activity change, negative = inhibition, actives largely listed as inhibitors; actives 5.4% (n = 310,000); further: potency means the concentration at half of the fitted maximal effect; on the % scale 0 is the no-effect control and ±100 the full control effect; nearly all actives have a fitted effect of over 60% in size
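Drosophila Schneider cells stably carrying a metallothionein-driven Gal4 DBD–ROR gamma fusion and a UAS-Photinus luciferase reporter were exposed to compound for 1 hr, then induced with copper sulfate (700 uM final) for 20 hr at ambient temperature before luminescence reading.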
CtBP-E1A blk: qHTS Assay for Inhibitors of the CtBP/E1A Interaction | actives 0.49% (n = 340,000) | CtBP / adenovirus E1A interaction (AlphaScreen) | AlphaScreen GST-E1A/His-CtBP binding, 1536-well; stronger effect = lower value | activity change, % (no concentration beside the values); in the data active means activity change below about -65%; inconclusive means mostly about -30% to -63%; further: on the % scale 0 is the no-effect control and ±100 the full control effect
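Steps: dispense buffer (Tris pH 8.0, NaCl 300 mM, TCEP 1 mM, BSA, Tween 20); add 5X protein mix (GST-E1A, His-CtBP, 125 nM each); pin 23 nL compound; 2 h at 37 °C, dark; add 5X beads (50 ug/mL); 1 h; read.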
Active calls of the source: *; ? = inconclusive; · = not tested or not shown; [ ] = another dose, or the depositor's remark. Shown are actives, neighbours in structure and some others; about 5.5% of the full set was active somewhere. Unless noted, the call rests on the fitted dose curve; in most records, active means well fitted curve in the direction sought with a large enough effect; inconclusive means small, poorly fitted or top-dose-only effect, or another doubt; inactive means no such curve, though single readings can be large; an effect the other way counts as inactive or inconclusive.

SMILES | VP16 counter | CBFb-RUNX1 inh | Six1-Eya2 blk | MBNL1-CUG inh | RORg inh | CtBP-E1A blk
COc1ccccc1C(=O)N/C(N)=N/c1nc2ccccc2o1 | ? | 0% | 0 | 4% | 8.9µM* | 3
Cc1ccnc(Nc2nc3ccccc3o2)n1 | 7.9µM* | 13% | -26 | ? | 4.5µM* | -8
COc1ccc(NC(=O)Nc2ccc([N+](=O)[O-])cc2)cn1 | 6% | · | -12 | 15% | 9% | -8
O=C(c1ccc(F)cc1)C(CN1CCOCC1)c1ccccc1 (configuration not stated) | 11µM* | 1% | 9 | -4% | 5.6µM* | -12
Cc1ccc(C(O)C2=CCCC2=O)cc1 (configuration not stated) | 2% | 13% | · | · | -10% | ·
CS(=O)(=O)c1ccc(C(=O)OCC(=O)c2ccc(Cl)s2)cc1 | · | · | 5 | · | · | 8
OCC1OC(n2cnc3c(Cl)nc(Cl)nc32)C(O)C1O (configuration not stated) | -4% | · | · | · | 13µM* | ·
O=C(Nc1ccc(OCC(F)(F)C(F)F)c(C(F)(F)F)c1)c1ccccc1O | -8%[0.365 µM] | 4% | 3 | ? | 7.9µM* | 12
NNc1ccc(Cl)nn1 | ? | -14% | 1 | · | 10µM* | -7
CC(C)c1ccc(Oc2cccc3c2S(=O)(=O)N(C2CCCC2)CC(COCc2ccccc2)O3)cc1 (configuration not stated) | · | · | -4 | · | · | -4
N#Cc1ccc(CN2CCC3(CC2)CCN(C(=O)c2csnn2)CC3)cc1 | -9% | · | · | · | -7% | ·
CSc1nnc(SC)nn1 | 3% | 20% | · | · | -13% | ·
COc1cc(NC(=O)c2ccccc2)c(OC)cc1NC(=O)Cc1ccc(Br)cc1 | 11µM* | · | 3 | 3% | ? | -18
O=C1NC(=O)C2(CCCC2C(=O)O)N1 (configuration not stated) | · | · | 2 | · | · | 0
Cc1ccc(S(=O)(=O)N(C)C)cc1NC(=O)c1cncc(Br)c1 | 2.5µM* | 2% | 3 | · | 10µM* | -18
N#Cc1ccccc1NC(=S)Nc1ccc(F)cc1 | 20µM* | -1% | 10 | -1% | 18µM* | 13
Cc1cc(C)nc(SCC(N)=O)n1 | -4% | 1% | 6 | 2% | 12% | 9
Cc1cc(/C=N/NC(=O)c2ccc(O)cc2)c(C)n1C1CC1 | ? | -12% | ? | -4% | 13µM* | ·
Cc1ccc2c(c1)N=C(c1ccccc1)CC(C(Cl)Cl)=N2 | ? | -10% | -11 | 23% | 11µM* | -1
O=C(COC(=O)c1ccc2c(c1)OCCO2)NCCc1ccc(F)cc1 | · | · | 2 | · | · | 9
CCOC(=O)N(C)c1c(CC)nc2c(OCc3ccc(Cl)cc3Cl)cccn12 | · | · | -5 | · | · | -24
CCC(C)(C)c1ccc(OCCCC[n+]2cccc(C)c2)c(C(C)(C)CC)c1 | 13µM* | 6% | 3 | -1% | ? | -6
Cc1c(Cl)c(-c2n[nH]c(=S)n2Cc2ccco2)nn1C | -24% | -5% | -1 | -7% | 11µM* | -5
Cc1ccnc(NC(=O)CNC(=O)c2sc3ccccc3c2Cl)c1 | · | · | 6 | · | · | -6
CC1=NN(C(N)=S)C(=O)C1N=Nc1ccccc1Cl (configuration not stated) | 1µM* | · | -9 | 20% | 0.63µM* | -2
SMILES | VP16 counter | CBFb-RUNX1 inh | Six1-Eya2 blk | MBNL1-CUG inh | RORg inh | CtBP-E1A blk
CCCC[C@@H](C=O)NC(=O)[C@H](CC(C)C)NC(=O)[C@H](CC(C)C)NC(C)=O | -14% | 21% | · | · | ? | ·
N#C/C(=N\Nc1ccc(S(=O)(=O)N2CCc3ccccc32)cc1)C(N)=S | ? | ? | -24 | ? | 11µM* | -28
O=Cc1ccc(O)cc1O | -10% | · | 1 | -3% | -29% | 10
CCn1c(=S)[nH]c2cc(Cl)ccc21 | 25µM* | 7% | 1 | -6% | 5.6µM* | -4
O=S(=O)(c1ccc2oc(=S)[nH]c2c1)N1CCCCC1 | 2% | 4% | 0 | · | -1% | ·
CCOC(=O)C(NCc1ccc(F)cc1)(NC(=O)c1ccccc1)C(F)(F)F (configuration not stated) | 0% | -3% | 11 | -5% | -26% | -1
CCOC(=O)C1CCCN(C(=S)Nc2cc(C)cc(C)c2)C1 (configuration not stated) | ? | -1% | -2 | -5% | 11µM* | 1
O=C(CSc1nnc(-c2cccnc2)o1)Oc1ccccc1 | -5% | 0% | 2 | 11% | -14% | -27
COCCCn1c(=S)[nH]c2ccc(N3CCOCC3)cc2c1=O | ? | 7% | -2 | 6% | ? | -1
COCCN(C)Cc1cn(-c2ccc(F)cc2F)nc1-c1ccccc1C | ? | 2% | -20 | -7% | 6.3µM* | ·
O=C(N/N=C/c1cc([N+](=O)[O-])ccc1O)c1ccc(COc2ccc3c(c2)CCC3)o1 | 1.4µM* | · | -3 | -2% | 2.2µM* | -18
COc1cc2ncnc(NCc3ccc(F)cc3)c2cc1OC | 4% | · | -8 | -14% | -15% | -8
CCOc1ccc(/C=N/NC(=O)c2[nH]c3ccc(C)cc3c2C)cc1 | ? | · | -13 | 3% | ? | -6
O=C(C1CCN(S(=O)(=O)c2cc(Cl)ccc2Cl)CC1)N1CCCC1 | 5% | · | 13 | -2% | 2% | 16
Cc1ccc(NC(=S)NNC(=S)Nc2ccc(C)cc2C)cc1 | -12% | 2% | -5 | -3% | -42% | 2
CCOc1ccccc1CN1CCCC(C(=O)Nc2cccc(-n3cccn3)c2)C1 (configuration not stated) | -6% | · | -8 | -11% | 4% | -12
C=C(C(=O)c1ccccc1)C(c1ccccc1)C(C)C(=O)c1ccccc1 (configuration not stated) | 16µM* | -3% | 5 | 2% | 2.8µM* | 7
CC[C@]12c3[nH]c4cc(CCC(=O)N(C)C)ccc4c3CCN1C(=O)[C@@H](CC(=O)NCCc1ccccn1)C[C@@H]2C(=O)N1CCN(C(=O)c2ccco2)CC1 | · | · | -1 | · | · | 2
O=C(O)c1ccc(NC(=S)NC(=O)c2cncc(Br)c2)cc1 | ? | · | -4 | 2% | ? | ·
O=C(NC1CCCCC1)c1ccc(CNc2nc(=S)[nH]c3ccccc23)cc1 | 2% | 7% | 0 | 2% | 13µM* | -1
O=C(c1cc(-c2ccc(Cl)cc2Cl)on1)N1CCCC1 | 10µM* | · | -1 | -1% | 8.9µM* | 5

Source: PubChem BioAssay (National Center for Advancing Translational Sciences (NCATS))
